13 compounds from PubChem BioAssay (NCI) can be followed below.

Test systems include NCI-H23 lung; NCI-H226 lung; NCI-H322M lung; HOP-62 NSCLC; NCI-H460 lung; HOP-92 NSCLC; NCI-H522 lung; A549/ATCC NSCLC; 786-0 renal; COLO 205 colon.
Holding throughout (assay): NCI-60 one-dose screen, 48 h (100 = growth as untreated, 0 = no growth, -100 = all killed)
Holding throughout (settings): 10 µM unless noted

This is part of a sample that, as a whole, favours compounds with a hit. Of some 83,000 tested, about 20% had one in any assay.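 48-hour exposure, single concentration, 96-well plates; percent growth endpoint where 0 means no net growth. Active: below 10.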 A number with no mark means an inactive call. Active and inactive are the calls of the source.

Consider `Cc1ccc(Nc2nc(NCCO)c3ccccc3n2)cc1C`, for which the growth with NCI-H23 lung is 15.8%; in the assay with NCI-H226 lung, 1.03% (active); in the assay on NCI-H322M lung, 55.5%; in the assay on HOP-62 NSCLC, 20.3%; with NCI-H460 lung, -2.08% (active); in the assay on HOP-92 NSCLC, 89.7%. Moreover, the growth in the assay on NCI-H522 lung was -21% (active); with A549/ATCC NSCLC it was 13.6%; in the assay on 786-0 renal it was 29%; with COLO 205 colon, -65.7% (active).
On to `C/C(=N\OC(=O)Nc1ccccc1)c1ccccc1`, for which the growth is 105% in the assay on NCI-H23 lung; 95.2% in the assay on NCI-H226 lung; 99.1% in the assay on NCI-H322M lung; 118% in the assay on HOP-62 NSCLC; 103% in the assay on NCI-H460 lung; 126% with HOP-92 NSCLC. The growth in the assay on NCI-H522 lung is 98.6%; in the assay on A549/ATCC NSCLC, 88.3%; in the assay with 786-0 renal it was 99.3%; in the assay with COLO 205 colon, 114%.
Take `CCCCn1c(C)nc2ccc(Nc3nc(Cl)nc4nc[nH]c34)cc21`: the growth in the assay on NCI-H23 lung was 75.3%; in the assay on NCI-H226 lung, 62.4%; with NCI-H322M lung, 82.5%; in the assay with HOP-62 NSCLC, 66.1%; in the assay on NCI-H460 lung, 70.9%; in the assay with HOP-92 NSCLC, -11.2% (active). Besides, the growth is 73.2% with NCI-H522 lung, 81.4% in the assay with A549/ATCC NSCLC, 55.4% with 786-0 renal and 86.8% in the assay with COLO 205 colon.
Take `CC(=O)c1c(C)nc(-c2cc(C)cc(Cl)c2)nc1-c1cccc(Oc2ccccc2)c1`: the growth is 86% with NCI-H23 lung; 84% in the assay on NCI-H226 lung; 91% in the assay on NCI-H322M lung; 76.2% in the assay with HOP-62 NSCLC; 36.1% with NCI-H460 lung; 38% in the assay on HOP-92 NSCLC. Also, the growth with NCI-H522 lung was 59%; in the assay on A549/ATCC NSCLC, 69.1%; in the assay with 786-0 renal, 70.3%; in the assay on COLO 205 colon, 70.2%.
Regarding `Cc1cc(C#Cc2ccccc2)ccc1-n1c(/C=C/c2ccc(F)cc2)nc2ccccc2c1=O`, the growth was 71.5% in the assay with NCI-H23 lung; 84.7% in the assay on NCI-H226 lung; 87.5% with NCI-H322M lung; 122% with HOP-62 NSCLC; 63.6% with NCI-H460 lung; 39.2% in the assay with HOP-92 NSCLC. For the same compound, the growth in the assay on NCI-H522 lung is 64.1%; with A549/ATCC NSCLC it was 68.5%; in the assay with 786-0 renal it was 80.4%; with COLO 205 colon, 53.3%.
`O=C(O)c1cn(-c2ccccc2)nc1-c1ccc(O)cc1`: the growth in the assay with NCI-H23 lung was 93.9%; in the assay with NCI-H226 lung it was 107%; in the assay on NCI-H322M lung, 100%; in the assay with HOP-62 NSCLC, 92.7%; with NCI-H460 lung it was 94.7%; with HOP-92 NSCLC it was 85.5%. Besides, the growth was 78.6% in the assay with NCI-H522 lung, 92.4% in the assay on A549/ATCC NSCLC, 97.4% with 786-0 renal and 109% in the assay on COLO 205 colon.
Turning to `O=C1/C(=C\c2cccn2Cc2ccc(Cl)cc2)c2ccccc2N1c1c(Cl)cccc1Cl`, the growth in the assay with NCI-H23 lung was 86.3%; in the assay with NCI-H226 lung it was 59.3%; with NCI-H322M lung, 68.6%; in the assay with HOP-62 NSCLC, 98.6%; in the assay with NCI-H460 lung, 94%; with HOP-92 NSCLC, 74.8%. The growth was 76.6% in the assay on NCI-H522 lung, 67.2% with A549/ATCC NSCLC, 81.7% with 786-0 renal and 93.6% in the assay with COLO 205 colon.
Consider `O=c1cc(N2CCOCC2)oc2c(-c3ccc4c(c3)OCCO4)csc12`, for which the growth with NCI-H23 lung is 31.9%; in the assay on NCI-H226 lung, 11.6%; in the assay on NCI-H322M lung, 19.8%; in the assay with HOP-62 NSCLC, 15.5%; in the assay with NCI-H460 lung, 22%; in the assay with HOP-92 NSCLC, 11.9%. Also, the growth in the assay on NCI-H522 lung is 28.8%; with A549/ATCC NSCLC it was 12.9%; in the assay on 786-0 renal, 9.88% (active); in the assay with COLO 205 colon, 5.88% (active).
With `COc1cccc(CC(C)=C(c2ccc(OCCCN(C)C)cc2)c2ccc(OCCCN(C)C)cc2)c1`, the growth was -66.9% (active) with NCI-H23 lung; -18.9% (active) in the assay with NCI-H226 lung; -95% (active) with NCI-H322M lung; -81% (active) in the assay on HOP-62 NSCLC; -90.2% (active) in the assay on NCI-H460 lung; -53% (active) in the assay with HOP-92 NSCLC. For the same compound, the growth was -77.3% (active) with NCI-H522 lung, -81.5% (active) in the assay on A549/ATCC NSCLC, -85.6% (active) in the assay with 786-0 renal and -74.1% (active) with COLO 205 colon.
Consider `C/C(=N\OC(=O)Nc1cccc(Cl)c1)c1ccccc1`, for which the growth is 106% in the assay on NCI-H23 lung; 92.1% in the assay on NCI-H226 lung; 97.6% in the assay on NCI-H322M lung; 95.8% in the assay on HOP-62 NSCLC; 105% with NCI-H460 lung; 132% in the assay on HOP-92 NSCLC. Besides, the growth with NCI-H522 lung is 91.9%; with A549/ATCC NSCLC it was 89.2%; in the assay on 786-0 renal, 99.4%; in the assay with COLO 205 colon, 117%.
For `CCCCn1c(C)nc2cc(Nc3nc(Cl)nc4nc[nH]c34)ccc21`, the growth was 77.9% in the assay on NCI-H23 lung; 75% in the assay with NCI-H226 lung; 76.8% in the assay with NCI-H322M lung; 66% in the assay on HOP-62 NSCLC; 84.7% in the assay on NCI-H460 lung; -1.07% (active) in the assay with HOP-92 NSCLC. Moreover, the growth with NCI-H522 lung was 78.9%; in the assay on A549/ATCC NSCLC, 85%; in the assay with 786-0 renal, 76.4%; in the assay with COLO 205 colon it was 89.7%.
As for `COc1ccc(C2C=C(c3ccc(Cl)cc3)N=C3SC=CN32)cc1` (stereo not given), the growth is 101% in the assay on NCI-H23 lung; 112% in the assay on NCI-H226 lung; 133% with NCI-H322M lung; 108% in the assay on HOP-62 NSCLC; 103% in the assay with NCI-H460 lung; 86.4% in the assay on HOP-92 NSCLC. Further, the growth with NCI-H522 lung was 113%; with A549/ATCC NSCLC, 104%; in the assay on 786-0 renal it was 97.8%; in the assay on COLO 205 colon, 109%.
Turning to `CC(=O)c1c(O)c(C)c(O)c2c1OC1=CC(=O)/C(=C(/C)N)C(=O)C12C` (stereo not given), the growth in the assay with NCI-H23 lung is 89.8%; with NCI-H226 lung, 73.8%; with NCI-H322M lung, 97.3%; with HOP-62 NSCLC, 94.9%; in the assay on NCI-H460 lung, 98.2%; with HOP-92 NSCLC it was 99.7%. Further, the growth with NCI-H522 lung was 77.6%; in the assay with A549/ATCC NSCLC, 83%; in the assay with 786-0 renal, 98.3%; in the assay on COLO 205 colon it was 95.8%.
